± gives the standard deviation of the averaged measurements.
What was measured:
DLD1 [1] = test: cell viability (CellTiter-Glo) relative to plate median (fraction of plate median); higher = more viable cells; settings: 5 µM; treatment time 24 h; reporter: 7TFP
How it was run: (§1)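 On parallel plates, a Tecan F500 reader recorded either firefly luciferase or CellTiterGlo luminescence. The plates held colorectal cancer cells stably transduced with lentiviral TCF/Wnt firefly luciferase reporters (7TFP or TCF4/Wnt), seeded in 384-well format and treated 24 h later with library compounds at a final 5 µM for 24 h. Per-well signals were normalised to the plate median (webcellHTS2, additive, no log transformation), and two independent replicates were averaged.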

HCT116 = test: as above; settings: 5 µM; treatment time 24 h; reporter: TCF4/Wnt
How it was run: as §1

SW480 [2] = test: as above; settings: 5 µM; treatment time 24 h; reporter: 7TFP
How it was run: as §1

DLD1 [3] = test: TCF/Wnt firefly luciferase reporter signal relative to plate median (fraction of plate median); higher = higher Wnt reporter signal; settings: 5 µM; treatment time 24 h; reporter: 7TFP
How it was run: as §1

SW480 [4] = test: as above; settings: 5 µM; treatment time 24 h; reporter: 7TFP
How it was run: as §1

Structure (SMILES)	cell viability (DLD1 [1])	cell viability (HCT116)	cell viability (SW480 [2])	TCF/Wnt firefly luciferase reporter signal (DLD1 [3])	TCF/Wnt firefly luciferase reporter signal (SW480 [4])
C=CC(N)CCC(=O)O (stereo not given)	1.06 ± 0.021	0.934 ± 0.086	1.06	0.952 ± 0.21	1.06 ± 0.092
CN1C(=O)CC[C@H]1c1cccnc1	1.03 ± 0.035	1.1 ± 0.078	1.07 ± 0.014	1.06 ± 0.057	0.94 ± 0.073
COc1ccc(/C=C/C(=O)c2cc(O)ccc2O)cc1	0.979 ± 0.044	0.959 ± 0.073	0.98 ± 0.029	1.18 ± 0.014	1.05 ± 0.17
CC(Oc1ccccc1)C(=O)N[C@@H]1C(=O)N2[C@@H]1SC(C)(C)[C@@H]2C(=O)O (stereo not given in full)	0.97 ± 0.032	0.928 ± 0.022	0.9865 ± 0.00071	1.07 ± 0.071	1.065 ± 0.0071
C=CC1=C(C)/C(=C/c2[nH]c(Cc3[nH]c(/C=C4\NC(=O)C(C)=C4C=C)c(C)c3CCC(=O)O)c(CCC(=O)O)c2C)NC1=O	1.04 ± 0.087	1.03	0.98 ± 0.018	0.964 ± 0.15	0.936 ± 0.018
CC(=O)OCC(=O)[C@@]1(O)CC[C@H]2[C@@H]3CCC4=CC(=O)CC[C@]4(C)[C@@]3(F)[C@@H](O)C[C@@]21C	0.975 ± 0.027	1.07 ± 0.085	0.995 ± 0.022	1.06	1.07 ± 0.11
CCOc1ccc2c(c1)C(C)=CC(C)(C)N2	1 ± 0.071	0.91 ± 0.09	1.01 ± 0.035	0.775 ± 0.12	0.899 ± 0.056
CC(=O)Oc1cc(-c2coc3cc(OC(C)=O)c(OC(C)=O)c(OC(C)=O)c3c2=O)cc(OC(C)=O)c1OC(C)=O	1 ± 0.015	1.09 ± 0.2	0.998 ± 0.018	1.09 ± 0.17	0.95 ± 0.1
CCCCC[C@H](CC(=O)NO)C(=O)N[C@H](C(=O)N1CCC[C@H]1CO)C(C)C	0.951 ± 0.0042	0.932 ± 0.057	0.9655 ± 0.00071	1 ± 0.05	1.16 ± 0.035
COc1cc(Cc2cnc(N)nc2N)cc(OC)c1OC	0.988 ± 0.013	1 ± 0.15	0.991 ± 0.013	1 ± 0.057	0.831 ± 0.17
CC(C)[C@@H](C)/C=C/[C@@H](C)[C@H]1CC[C@H]2C3=CCC4CC(=O)CC[C@]4(C)[C@H]3CC[C@]12C (stereo not given in full)	0.975 ± 0.078	1.07 ± 0.05	1.08	1.06 ± 0.071	1.06 ± 0.021
O=C(O)c1ccccc1C(=O)Nc1ccc(S(=O)(=O)Nc2nccs2)cc1	1.05 ± 0.08	0.918 ± 0.088	1.004 ± 0.0085	1.03 ± 0.12	1.11 ± 0.021
CC(C)C(=O)Nc1ccc([N+](=O)[O-])c(C(F)(F)F)c1	1.055 ± 0.0071	0.984 ± 0.037	1.02 ± 0.029	0.924 ± 0.047	0.9955 ± 0.0064
CC(C)(C)CC(C)(C)c1ccc(OCCOCC[N+](C)(C)Cc2ccccc2)cc1	1.07 ± 0.028	0.99 ± 0.071	1.05 ± 0.021	0.983 ± 0.081	0.897 ± 0.017
CC(C)=CC1C(CO)C1(C)C (stereo not given)	0.996 ± 0.049	0.948 ± 0.061	1.02 ± 0.014	0.984 ± 0.052	0.97 ± 0.18
CC1=NN(c2ccccc2)C(=O)C1	1.03 ± 0.054	0.921 ± 0.021	1.03 ± 0.06	0.979 ± 0.14	1.01 ± 0.025
CC1(C)O[C@@H]2C[C@H]3[C@@H]4C[C@H](F)C5=CC(=O)C=C[C@]5(C)[C@H]4[C@@H](O)C[C@]3(C)[C@]2(C(=O)CO)O1	0.996 ± 0.0057	1.03 ± 0.055	0.978 ± 0.0042	0.928 ± 0.0085	1.03 ± 0.067
NC(=O)N1c2ccccc2CC(=O)c2ccccc21	0.9 ± 0.09	0.847 ± 0.09	1.03 ± 0.014	1.06	1.1 ± 0.14
CC1(C)C[C@@H]2C(=O)CC[C@H]3O[C@]3(C)CC[C@H]21	1.09 ± 0.057	1.01 ± 0.073	1.02	1.03 ± 0.047	0.985 ± 0.036
COC(=O)[C@H]1[C@H]2C[C@@H]3c4[nH]c5cc(OC)ccc5c4CCN3C[C@H]2C[C@@H](OC(=O)c2cc(OC)c(OC)c(OC)c2)[C@@H]1OC	0.932 ± 0.065	1.02 ± 0.07	0.972 ± 0.054	0.974 ± 0.093	1.01 ± 0.018
CNC[C@H](O)c1cccc(O)c1	1.02 ± 0.033	1.09 ± 0.064	0.955 ± 0.062	1.02 ± 0.13	1.075 ± 0.0071
CCN(CCCc1ccccc1)CCCc1ccccc1	1 ± 0.22	1.06 ± 0.021	1.08 ± 0.035	1 ± 0.036	0.916 ± 0.055
CCCCCC1C(=O)CCC1CC(=O)OC (stereo not given)	0.99 ± 0.057	1.03 ± 0.084	1.025 ± 0.0071	1.08 ± 0.05	1.03 ± 0.066
O=C1O[C@H](CO)[C@@H](O)[C@H](O)[C@H]1O	1.005 ± 0.0071	1.035 ± 0.0071	1.085 ± 0.0071	0.949 ± 0.051	0.945 ± 0.13
CC(CCc1ccccc1)NCC(O)c1ccc(O)c(C(N)=O)c1 (stereo not given)	1.01 ± 0.12	1.08 ± 0.014	0.943 ± 0.044	0.935 ± 0.012	0.939 ± 0.046
CN1CCCC(n2nc(Cc3ccc(Cl)cc3)c3ccccc3c2=O)CC1 (stereo not given)	1.01 ± 0.021	1.015 ± 0.0071	1.045 ± 0.0071	1.17 ± 0.17	1.06 ± 0.057
Nc1ccc(C(=O)O)cc1	0.9785 ± 0.00071	0.996 ± 0.034	0.974 ± 0.013	1.03 ± 0.035	0.965 ± 0.12
COC(=O)/C(=C1/OC(=O)C(c2ccccc2)=C1O)c1ccccc1	1.06 ± 0.057	1.02 ± 0.12	1.07 ± 0.064	1.05 ± 0.14	1.1 ± 0.05
COc1cc(C/C=C/c2ccccc2)c(OC)cc1O	1.02 ± 0.055	1.06 ± 0.093	1.03 ± 0.042	1.05 ± 0.22	1.04 ± 0.035
C[C@@H]1NC(=O)[C@H](Cc2ccccc2)NC1=O [cyclo(alanylphenylalanyl)]	1 ± 0.053	0.997 ± 0.17	0.96 ± 0.025	0.987 ± 0.12	1.04 ± 0.014

From the supplement of paper PMC6522484
